Screening data as filed in PubChem BioAssay.
TIM10 inh = inhibits growth of TIM10 yeast strain; S. cerevisiae TIM10 strain growth, BacTiter-Glo luminescence, 24 h; inhibition, % at 10 µM; hit rate 1.4% among 330,000; AID 463195;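 active means inhibition of 40% or more at the single tested concentration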;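 further: wild-type TIM10 isogenic control strain grown at permissive 25 °C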
V-ATPase pH = regulators of yeast V-ATPase proton transport; S. cerevisiae, pHLuorin cytosolic pH fluorescence; response, % at 10 µM; hit rate 0.37% among 350,000; in the data active means response mostly above about 7.3%, no sharp cut-off; inactive means mostly below about 5.4%; further: actives read high
tim23-1 inh = growth inhibitors of tim23-1 mutant yeast; AID 463212; inhibition, % at 20 µM; S. cerevisiae tim23-1 growth, BacTiter-Glo luminescence, 24 h; hit rate 1.3% among 330,000;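 active means growth inhibition of the mutant yeast at or above 50%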;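 further: temperature-sensitive mutant grown at 25 °C; plate controls were DMSO-treated mutant yeast for no effect and medium wells lacking yeast for full effect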
SKKanGAS inh = SKKanGAS growth inhibition; S. pyogenes SKKanGAS, kanamycin growth, BacTiter-Glo, 6 h; inhibition, % at 7.5 µM; hit rate 1.3% among 300,000; AID 1662;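 active means mean replicate score, as percent of positive control median, at least 50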;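 further: strain carries kanamycin resistance gene driven by streptokinase promoter and grows in 40 µg/ml kanamycin; loss of luminescence reflects streptokinase promoter inhibition or plain growth inhibition; 0% = median of DMSO wells and 100% = positive control at its reference dose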
tim10-1 inh = tim10-1 yeast growth inhibition. inhibition, % at 20 µM. AID 463190. hit rate 2.2% among 330,000. S. cerevisiae tim10-1 ts strain growth, BacTiter-Glo, 24 h;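 active means inhibition of at least 40%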;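 further: mutant grown at 25 °C; 0% = DMSO wells with yeast and 100% = wells holding no yeast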
PfHsp90 set2 = reduces growth (ATP signal) of yeast expressing P. falciparum Hsp90. S. cerevisiae expressing PfHsp90, BacTiter-Glo ATP, 48 h; yeast lacking PDR1 and PDR3 efflux regulators. inhibition, % at 9.4 µM. hit rate 0.32% among 310,000;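 active means every replicate shows inhibition above about 80%, whatever the replicate mean, limit read from the data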;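 further: 0% = DMSO neutral controls and 100% = 20 µM radicicol positive controls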
TIM10 conf = confirmation of TIM10 yeast growth inhibitors. shares compounds with TIM10 inh. S. cerevisiae tim10 strain growth, BacTiter-Glo luminescence, 24 h. inhibition, % at 10 µM. hit rate 63% among 4,600. AID 463215;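 active means inhibition of yeast growth at or above a set limit in either of two replicates at 10 µM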;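 further: this counterscreen used the strain with wild-type TIM10; 0% = yeast with DMSO and 100% = medium wells lacking yeast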
* hit, by the source's call; ? = inconclusive; . = no result given. Rows were chosen to be rich in hits. Some 4.6% of all compounds tested hit in one or more screens of this group.

SMILES | TIM10 inh | V-ATPase pH | tim23-1 inh | SKKanGAS inh | tim10-1 inh | PfHsp90 set2 | TIM10 conf
O=C(Cn1cnc([N+](=O)[O-])n1)c1ccc(O)c(O)c1 | 12 | -4 | -2 | 2 | 3 | -2 | .
COc1ccc2oc(=N)c(C(=O)Nc3cccc(C)c3C)cc2c1 | 4 | 2 | 17 | -3 | 12 | 4 | .
O=[N+]([O-])c1ccc(/C=N/Nc2nc(N3CCCCC3)nc(N3CCCCC3)n2)cc1 | 5 | 0 | 21 | 0 | 7 | 0 | .
COc1ccc2cc3cc(C(=O)NCCCN4CCC(C)CC4)oc3nc2c1 | 77* | 2 | 31 | -5 | 18 | -22 | 68*
COc1ccc(OC)c(NC(=O)CSc2nc3nc(C)cc(C)n3n2)c1 | 5 | 0 | 11 | . | -1 | -16 | .
Cc1ccccc1OCCn1cnc2cc([N+](=O)[O-])ccc2c1=O | 42* | 0 | 28 | 7 | 35 | -69 | 1
Cc1ccc2ccc(C3C(=O)c4ccccc4C3=O)nc2c1 | 61* | 0 | 27 | -2 | 12 | -14 | 66*
CCOC(=O)N1CCC(N2Cc3cccc(C(=O)Nc4ccc(F)cc4)c3C2=O)CC1 | 42* | -1 | 30 | ? | 37 | 19 | 30
O=C(Oc1ccc(C(=S)N2CCOCC2)cc1Br)c1cc(Cl)ccc1Cl | 47* | 2 | 24 | 37 | 32 | . | 15
NNc1nc(Nc2ccccc2)nc(N2CCCCC2)n1 | 41* | -1 | 37 | 26 | 32 | 3 | 6
c1ccc(-c2nc3cnccn3c2Nc2ccc3c(c2)OCCO3)cc1 | 44* | 3 | 35 | 5 | 34 | 21 | 12
COc1ccc(Sc2cc(C(F)(F)F)nc(-c3ccccn3)n2)cc1 | 45* | 5 | 34 | 21 | 37 | -12 | 31*
Cc1ccc(O)c(-c2cc(-c3ccccc3[N+](=O)[O-])[nH]n2)c1 | 42* | 1 | 47 | 2 | 28 | 0 | 4
O=C(Nc1ccc2c(c1)nc1n2CCOC1)c1ccco1 | 47* | 0 | 31 | -3 | 14 | -8 | 15
C=C(C)COc1ccc(-c2nc(N)ncc2-c2ccc(OC)c(OC)c2)c(O)c1 | 23 | 0 | 31 | -4 | 23 | 7 | .
CCCCCC(=O)N1C[C@@H](n2cc(-c3ccc(F)cc3)nn2)[C@H](O)C[C@@H]1c1ccc(OC)cc1 | . | 2 | . | . | . | . | .
Cc1ccc([N+](=O)[O-])cc1N=Nc1c(C)[nH]n(C(N)=S)c1=O | 43* | -1 | 27 | -2 | 30 | 1 | 34*
COc1ccc(CN2CCN(c3ncnc4scc(-c5ccc(F)cc5)c34)CC2)cc1 | 42* | 6 | 48 | -6 | 35 | -4 | 45*
Cc1cc(-n2c(C)cc(C(=O)COc3ccc(Cl)cc3C(N)=O)c2C)no1 | -6 | 3 | -7 | . | -17 | 23 | .
COc1ccccc1NC(=S)N1CCN(c2ncccn2)CC1 | 95* | 8 | 2 | -1 | -14 | -7 | 3
S=C(NCC1CCCCC1)Nc1ccc(Oc2ccccc2)cc1 | 54* | 0 | 23 | 54* | 40 | -10 | 30*
CN(C)CCCNc1cc(C(C)(C)C)nc2c(-c3ccc(Cl)cc3)cnn12 | 55* | 0 | -17 | 75* | -15 | 27 | 60*
COc1cc(OC)cc(C(=O)Nc2ccc(N3CCN(C(=O)c4cccs4)CC3)cc2)c1 | 10 | 2 | -2 | 9 | -10 | -3 | .
O=C(C#Cc1ccccc1)c1cccc([N+](=O)[O-])c1 | 72* | 18 | 17 | -3 | -63 | 152* | 70*
COC(=O)C1=C(C)N(c2ccccc2)C(=S)NC1c1ccccc1C(F)(F)F (stereo not drawn) | 50* | -1 | 36 | 10 | 37 | 11 | 16
SMILES | TIM10 inh | V-ATPase pH | tim23-1 inh | SKKanGAS inh | tim10-1 inh | PfHsp90 set2 | TIM10 conf
CC1(C)Cc2c(cnn2-c2ccccc2)C(NC(=O)CCCN2CCCC2=O)C1 (stereo not drawn) | -1 | 1 | 3 | 61* | -17 | -24 | .
O=C(Nc1ccc(Br)cn1)c1ccc(COc2c(F)c(F)cc(F)c2F)o1 | -5 | -2 | 11 | . | 1 | -12 | .
Cc1cc(C)c2nc(N3CCCN(C(=O)c4cnccn4)CC3)c(C#N)cc2c1 | 29 | 1 | 44 | -9 | 20 | -60 | .
O=C1/C(=C/c2ccc(F)cc2)SC(=S)N1CC(=O)N1CCCCC1c1cccnc1 (stereo not drawn) | 30 | 0 | 30 | -3 | -24 | -5 | .
CCOC(=O)c1nnn(-c2ccc([N+](=O)[O-])cc2[N+](=O)[O-])c1C | 41* | -3 | 44 | 5 | 23 | 12 | 37*
Cc1ccc(C)c(C(=O)CCC(=O)OCn2nnc3ccccc3c2=O)c1 | -9 | 3 | 19 | . | 24 | -14 | .
COc1ccccc1NS(=O)(=O)c1cccc(C(=O)N2CCN(Cc3ccc4c(c3)OCO4)CC2)c1 | -12 | -1 | -5 | 2 | -4 | -1 | .
COc1ccc(N2C(=O)CC(N3CCN(c4cccc(Cl)c4)CC3)C2=O)cc1 (stereo not drawn) | 4 | 3 | 31 | -4 | 14 | -2 | .
O=C1C(Nc2cccc(O)c2)=C(N2CCCCC2)C(=O)c2ccccc21 | 46* | -4 | 17 | 3 | 11 | -20 | 40*
CCCN(CC1CC1)C(=O)CSc1nnc(-c2cc(-c3cccs3)nc3ccccc23)o1 | 3 | -1 | 16 | 18 | 24 | -12 | .
Cc1cccc(OCCCCc2c(C)n[nH]c2C)c1 | 40* | 2 | 38 | -5 | 24 | -3 | 39*
O=S(=O)(c1cccc(NC(=S)Nc2ccc(Br)cc2Cl)c1)N1CCOCC1 | -10 | 3 | 7 | -2 | 2 | 3 | .
COc1ccc(NC(=O)CN2C(=O)NC(C)(c3ccccc3)C2=O)c(OC)c1 (stereo not drawn) | 11 | 0 | -4 | -2 | -23 | -20 | .
COC(=O)CCNC(=O)CCc1ccc(S(=O)(=O)N2CCCCCC2)cc1 | -8 | 0 | 0 | . | 3 | . | .
CCCc1nc2sc3c(c2c(=O)n1NC(=O)c1ccco1)CC(C)(C)OC3 | 10 | 5 | 17 | 3 | 24 | 2 | .
CC1=CC(C)(C)N(C(=O)c2ccccc2)c2ccc(C)cc21 | 46* | 1 | -6 | 63* | 26 | -1 | -9
Cc1noc(C)c1COc1ccc(C(=O)OCC(=O)N2CC3(C)CC2CC(C)(C)C3)cc1 (stereo not drawn) | 44* | -4 | 35 | . | 37 | 6 | 31*
CCNc1ccccc(C(=O)/C=C/c2ccc3c(c2)OCO3)c1=O | 16 | -6 | 21 | 15 | 35 | 8 | .
O=C(N/N=C/c1nn(-c2ccccc2)cc1-c1ccccc1)c1ccncc1 | 40* | -4 | 28 | -2 | 39 | -20 | 27
CC(C)COc1ccc(C(=O)OCCN2CCCCC2)cc1 | -1 | -2 | -9 | -3 | -3 | -10 | .
COc1ccc(S(=O)(=O)n2nc(OC(=O)c3ccncc3)cc2N)cc1 | 16 | 4 | 13 | -2 | 23 | 0 | .
